Reference: PubChem BioAssay (NCATS)
Results filed as inconclusive are left out. Where a call stands in place of a potency, no number is given. The source made the active and inactive calls. Calls come from the whole dose curve; as a rule, active = well fitted inhibition curve with a large enough effect; inconclusive = small, poorly fitted or top-dose-only effect; inactive = flat fitted curve, though single readings scatter.
Potency is the fitted concentration of half-maximal effect.

Each compound was assayed on TAB113 (assay: qHTS profiling for inhibitors of Plasmodium falciparum proliferation (AID 504749; note: nearly all actives have a fitted effect of over 60% in size)). Details: P. falciparum in erythrocytes, SYBR Green DNA, 72 h; series mostly up to 28.7 µM.
Procedure, shortened: (§1)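 P. falciparum-infected erythrocytes (0.3% parasitemia, 2.5% hematocrit) incubated with compound 72 h at 37 C, 5% CO2. Parasite DNA detected by SYBR Green after lysis, overnight at room temperature; normalised to 0.29 uM artemisinin and DMSO.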
For `CCCCCCC(O)C/C=C/CCCCCCCC(=O)O` (configuration not stated), the Potency was “inactive”. `CCCCCC(CC)COC(=O)CC(C(=O)OCC(CC)CCCC)S(=O)(=O)O` (configuration not stated) was tested, and the Potency was “inactive”. `C[C@]12CCC(=O)C=C1CC[C@@H]1[C@@H]2[C@@H](O)C[C@@]2(C)[C@H]1CC[C@]2(O)C(=O)COP(=O)(O)O` was tested, and the Potency was “inactive”. With `Cc1cc(C(=O)NNCc2ccccc2)no1` the Potency was “inactive”. `O=C(O)CCC(=O)C(=O)O` was tested, and the Potency was “inactive”. With `CCCCCCCCCCCC[n+]1ccc2ccccc2c1` the Potency was 1 µM (active). In the case of `Cc1cn([C@H]2C[C@H](O)[C@@H](CO)O2)c(=O)[nH]c1=O`, the Potency is reported as “inactive”.

Each compound was assayed on TAB165 in the same assay as above. Details: P. falciparum in erythrocytes, SYBR Green DNA, 72 h; series mostly up to 28.7 µM.
Procedure, shortened: as §1
`CO[C@H](C(=O)[C@@H](O)[C@@H](C)O)C1Cc2cc3cc(O[C@H]4C[C@@H](O[C@H]5C[C@@H](O)[C@H](O)[C@@H](C)O5)[C@@H](O)[C@@H](C)O4)c(C)c(O)c3c(O)c2C(=O)[C@H]1O[C@H]1C[C@@H](O[C@H]2C[C@@H](O[C@H]3C[C@](C)(O)[C@H](O)[C@@H](C)O3)[C@H](O)[C@@H](C)O2)[C@H](O)[C@@H](C)O1` (some centres not stated) was tested, and the Potency was 126 nM (active). `O=C(O)c1cc(O)c2c(c1)[O][Bi][O]2` was tested, and the Potency was “inactive”. `NC(=O)c1ncn(C2OC(CO)C(O)C2O)n1` (configuration not stated) was tested, and the Potency was “inactive”. `CC[N+](C)(C)Cc1ccccc1Br` was tested, and the Potency was “inactive”. `Nc1ncnc2c1ncn2[C@@H]1O[C@H](COP(=O)(O)OP(=O)(O)OP(=O)(O)O)[C@@H](O)[C@H]1O` was tested, and the Potency was “inactive”. With `CCCCCCCCCCCCCCCC(=O)OCC(COC(=O)CCCCCCCCCCCCCCC)OC(=O)CCCCCCCCCCCCCCC` the Potency was “inactive”. In the case of `CCCC(=O)O[C@]1(C(=O)CCl)[C@H](C)C[C@@H]2[C@H]3CCC4=CC(=O)C=C[C@]4(C)[C@@]3(F)C(=O)C[C@@]21C`, the Potency is reported as 2000 nM (active). With `CC(C)(C)C(=O)OCOC(=O)[C@@H]1N2C(=O)[C@@H](N=CN3CCCCCC3)[C@H]2SC1(C)C` the Potency was “inactive”. For `O=S(=O)(O)O`, the Potency was “inactive”. With `Cc1ccccc1OCC(O)CNCCOc1ccc(C(N)=O)cc1` (configuration not stated) the Potency was “inactive”. With `CCCCC/C=C\C/C=C\CCCCCCCC(=O)O` the Potency was “inactive”. In the case of `C[C@@H]1CCC2[C@@H](C)[C@@H](O)O[C@@H]3O[C@@]4(C)CC[C@@H]1[C@@]23OO4` (some centres not stated), the Potency is reported as 0.9 nM (active). In the case of `Nc1c(N=Nc2ccc(-c3ccc(N=Nc4cc(S(=O)(=O)O)c5ccccc5c4N)cc3)cc2)cc(S(=O)(=O)O)c2ccccc12`, the Potency is reported as “inactive”. In the case of `CC1(C)S[C@@H]2[C@H](NC(=O)[C@@H](NC(=O)N3CCNC3=O)c3ccccc3)C(=O)N2[C@H]1C(=O)O`, the Potency is reported as “inactive”. In the case of `COCC(=O)Nc1cc(Sc2ccccc2)ccc1N=C(NC(=O)OC)NC(=O)OC`, the Potency is reported as “inactive”. In the case of `CC(O)CO` (configuration not stated), the Potency is reported as “inactive”. With `COC(=O)CCC(=O)CN` the Potency was “inactive”. In the case of `CC1=C(/C=C/C(C)=C/C=C/C(C)=C/C=C/C=C(C)/C=C/C=C(C)/C=C/C2=C(C)CCCC2(C)C)C(C)(C)CCC1`, the Potency is reported as “inactive”. For `CN=C(NC#N)Nc1ccc(C2=NNC(=O)C[C@@H]2C)cc1`, the Potency was “inactive”. `C[C@H]1C[C@H]2[C@@H]3CCC4=CC(=O)C=C[C@]4(C)[C@@]3(F)[C@@H](O)C[C@]2(C)[C@@]1(O)C(=O)CO` was tested, and the Potency was “inactive”. In the case of `O=C1C(=O)c2ncccc2-c2cccnc21`, the Potency is reported as 794 nM (active). `CCCCCCCCCCCCCC[n+]1ccc(C)cc1` was tested, and the Potency was 3980 nM (active). `COC(C(=O)C(O)C(C)O)C1Cc2cc3cc(OC4CC(OC5CC(O)C(O)C(C)O5)C(O)C(C)O4)c(C)c(O)c3c(O)c2C(=O)C1OC1CC(OC2CC(OC3CC(C)(O)C(O)C(C)O3)C(O)C(C)O2)C(O)C(C)O1` (configuration not stated) was tested, and the Potency was 141 nM (active). For `CCCCCCC(O)C/C=C/CCCCCCCC(=O)O` (configuration not stated), the Potency was “inactive”. For `CCCCCC(CC)COC(=O)CC(C(=O)OCC(CC)CCCC)S(=O)(=O)O` (configuration not stated), the Potency was “inactive”. For `C[C@]12CCC(=O)C=C1CC[C@@H]1[C@@H]2[C@@H](O)C[C@@]2(C)[C@H]1CC[C@]2(O)C(=O)COP(=O)(O)O`, the Potency was “inactive”. With `Cc1cc(C(=O)NNCc2ccccc2)no1` the Potency was “inactive”. With `CCCCCCCCCCCC[n+]1ccc2ccccc2c1` the Potency was 891 nM (active). For `Cc1cn([C@H]2C[C@H](O)[C@@H](CO)O2)c(=O)[nH]c1=O`, the Potency was “inactive”.

Each compound was assayed on W2 in the same assay as above. Details: P. falciparum in erythrocytes, SYBR Green DNA, 72 h; series mostly up to 28.7 µM.
Procedure, shortened: as §1
In the case of `CO[C@H](C(=O)[C@@H](O)[C@@H](C)O)C1Cc2cc3cc(O[C@H]4C[C@@H](O[C@H]5C[C@@H](O)[C@H](O)[C@@H](C)O5)[C@@H](O)[C@@H](C)O4)c(C)c(O)c3c(O)c2C(=O)[C@H]1O[C@H]1C[C@@H](O[C@H]2C[C@@H](O[C@H]3C[C@](C)(O)[C@H](O)[C@@H](C)O3)[C@H](O)[C@@H](C)O2)[C@H](O)[C@@H](C)O1` (some centres not stated), the Potency is reported as 169 nM (active). `O=C(O)c1cc(O)c2c(c1)[O][Bi][O]2` was tested, and the Potency was “inactive”. For `NC(=O)c1ncn(C2OC(CO)C(O)C2O)n1` (configuration not stated), the Potency was “inactive”. `CC[N+](C)(C)Cc1ccccc1Br` was tested, and the Potency was “inactive”. In the case of `Nc1ncnc2c1ncn2[C@@H]1O[C@H](COP(=O)(O)OP(=O)(O)OP(=O)(O)O)[C@@H](O)[C@H]1O`, the Potency is reported as “inactive”. For `CCCCCCCCCCCCCCCC(=O)OCC(COC(=O)CCCCCCCCCCCCCCC)OC(=O)CCCCCCCCCCCCCCC`, the Potency was “inactive”. For `CCCC(=O)O[C@]1(C(=O)CCl)[C@H](C)C[C@@H]2[C@H]3CCC4=CC(=O)C=C[C@]4(C)[C@@]3(F)C(=O)C[C@@]21C`, the Potency was 1510 nM (active). `O=S(=O)(O)O` was tested, and the Potency was “inactive”. In the case of `Cc1ccccc1OCC(O)CNCCOc1ccc(C(N)=O)cc1` (configuration not stated), the Potency is reported as “inactive”. For `CCCCC/C=C\C/C=C\CCCCCCCC(=O)O`, the Potency was “inactive”. `C[C@@H]1CCC2[C@@H](C)[C@@H](O)O[C@@H]3O[C@@]4(C)CC[C@@H]1[C@@]23OO4` (some centres not stated) was tested, and the Potency was 0.5 nM (active). With `Nc1c(N=Nc2ccc(-c3ccc(N=Nc4cc(S(=O)(=O)O)c5ccccc5c4N)cc3)cc2)cc(S(=O)(=O)O)c2ccccc12` the Potency was “inactive”. In the case of `CC1(C)S[C@@H]2[C@H](NC(=O)[C@@H](NC(=O)N3CCNC3=O)c3ccccc3)C(=O)N2[C@H]1C(=O)O`, the Potency is reported as “inactive”. For `CC(O)CO` (configuration not stated), the Potency was “inactive”. For `COC(=O)CCC(=O)CN`, the Potency was “inactive”. For `CC1=C(/C=C/C(C)=C/C=C/C(C)=C/C=C/C=C(C)/C=C/C=C(C)/C=C/C2=C(C)CCCC2(C)C)C(C)(C)CCC1`, the Potency was “inactive”. For `C[C@H]1C[C@H]2[C@@H]3CCC4=CC(=O)C=C[C@]4(C)[C@@]3(F)[C@@H](O)C[C@]2(C)[C@@]1(O)C(=O)CO`, the Potency was “inactive”. For `O=C1C(=O)c2ncccc2-c2cccnc21`, the Potency was 1070 nM (active). For `CCCCCCCCCCCCCC[n+]1ccc(C)cc1`, the Potency was 1690 nM (active). In the case of `COC(C(=O)C(O)C(C)O)C1Cc2cc3cc(OC4CC(OC5CC(O)C(O)C(C)O5)C(O)C(C)O4)c(C)c(O)c3c(O)c2C(=O)C1OC1CC(OC2CC(OC3CC(C)(O)C(O)C(C)O3)C(O)C(C)O2)C(O)C(C)O1` (configuration not stated), the Potency is reported as 426 nM (active). In the case of `CCCCCCC(O)C/C=C/CCCCCCCC(=O)O` (configuration not stated), the Potency is reported as “inactive”. In the case of `C[C@]12CCC(=O)C=C1CC[C@@H]1[C@@H]2[C@@H](O)C[C@@]2(C)[C@H]1CC[C@]2(O)C(=O)COP(=O)(O)O`, the Potency is reported as “inactive”. For `Cc1cc(C(=O)NNCc2ccccc2)no1`, the Potency was “inactive”. With `O=C(O)CCC(=O)C(=O)O` the Potency was “inactive”. `CCCCCCCCCCCC[n+]1ccc2ccccc2c1` was tested, and the Potency was 301 nM (active). `Cc1cn([C@H]2C[C@H](O)[C@@H](CO)O2)c(=O)[nH]c1=O` was tested, and the Potency was “inactive”.
